Calls of active or inactive are those of the source.

This note sets out measurements from PubChem BioAssay.

Test [1] in a line: small molecules captured by biotinylated probe aFSTL3 – biochemical, small-molecule microarray, fluorescence 635/667, stem cell growth factor project, primary screen (AID 1064).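 Also: measures binding of the biotinylated anti-FSTL3 antibody to printed compounds.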 To be noted: higher = more signal.
The nature of test [2]: binders from COS7 lysate, DM2A8 probe, primary screen, torsin A project, cell lysate, small-molecule microarray, fluorescence 635/667 (AID 1065). To be noted: higher = more signal, COS7 lysate expressing mutant human TOR1A.
Test [3] is described as follows: small molecules captured by biotinylated probe aFGF2 – biochemical, small-molecule microarray, fluorescence 635/667, stem cell growth factor project, primary screen (AID 1067).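 Also: measures binding of biotinylated aFGF2 protein to printed compounds on slides; z-score merges feature fluorescence and signal-to-noise across triplicate slides.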 To be noted: higher = more signal.
Test [4] can be described thus: small molecules captured by biotinylated probe aFGF10 – biochemical, small-molecule microarray, fluorescence 635/667, stem cell growth factor project, primary screen (AID 1071).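 Also: score merges 667 nm spot intensity and signal to noise from triplicate slides.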 To be noted: higher = more signal.
The target of test [5] is Neurogenic locus notch homolog protein 2 (Homo sapiens) (UniProt Q04721). In words: small molecules binding Notch2 protein – biochemical, small-molecule microarray, 635 nm fluorescence, stem cell growth factors, primary screen (AID 1073). To be noted: higher = more signal.
In test [6] the target is Pro-neuregulin-1, membrane-bound isoform (Homo sapiens) (UniProt Q02297). The test can be described thus: small molecules binding neuregulin-1 protein – biochemical, small-molecule microarray, fluorescence 635/667, psychiatric disease protein project, primary screen (AID 1075).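 Also: score combines 667 nm spot fluorescence with signal to noise.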 To be noted: NRG1 binding, 635 nm fluorescence, higher = more signal.
Chain of Pro-neuregulin-1, membrane-bound isoform (Homo sapiens) (Q02297 whole entry, looked up, the tested form may be a part, canonical isoform): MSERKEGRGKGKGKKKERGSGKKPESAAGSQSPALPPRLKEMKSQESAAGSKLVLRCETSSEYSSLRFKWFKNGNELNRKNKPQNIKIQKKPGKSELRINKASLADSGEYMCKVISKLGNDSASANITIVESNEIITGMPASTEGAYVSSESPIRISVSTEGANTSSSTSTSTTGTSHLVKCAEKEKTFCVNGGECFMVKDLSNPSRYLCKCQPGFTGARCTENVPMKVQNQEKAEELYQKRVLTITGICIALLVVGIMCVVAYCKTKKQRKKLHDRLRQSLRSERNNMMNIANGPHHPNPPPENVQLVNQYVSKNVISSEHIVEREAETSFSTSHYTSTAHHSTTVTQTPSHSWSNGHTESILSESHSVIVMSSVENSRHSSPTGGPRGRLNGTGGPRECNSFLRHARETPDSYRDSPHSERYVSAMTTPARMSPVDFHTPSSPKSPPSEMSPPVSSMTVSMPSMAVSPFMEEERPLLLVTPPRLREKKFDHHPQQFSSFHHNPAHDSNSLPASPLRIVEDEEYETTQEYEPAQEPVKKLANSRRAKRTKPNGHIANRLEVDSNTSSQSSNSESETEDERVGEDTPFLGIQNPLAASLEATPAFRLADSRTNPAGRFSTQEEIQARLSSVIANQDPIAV
Test [7] has as its system Neuregulin-1 EGF-like domain. In words: small molecules binding NRG1 EGF domain – biochemical, small-molecule microarray, 635 nm fluorescence, primary screen (AID 1081).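 Also: binding of the protein to compounds printed on small-molecule microarray slides.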 To be noted: higher = more signal.
A short description of test [8]: FRG1 expression reporter modulators in myotubes – cell-based, C2C12 myotubes, firefly/Renilla luciferase, luminescence, FRG1 inhibition for FSHD, primary screen (AID 1084). To be noted: FRG1 promoter luciferase, higher = more signal, called active from +8 up or from −8 down.
The nature of test [9]: small molecules captured by biotinylated probe aFST – biochemical, small-molecule microarray, fluorescence 635/667, stem cell growth factor project, primary screen (AID 1086).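 Also: score merges 667 nm fluorescence with signal-to-noise of each printed compound spot.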 To be noted: higher = more signal.
The nature of test [10]: binders of probe aHhip on microarray, primary screen, stem cell growth factor project, biochemical, small-molecule microarray, fluorescence 635/667 (AID 1087).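 Also: score merges spot fluorescence at 667nm with spot signal to noise ratio.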 To be noted: higher = more signal.
In test [11] the test system is PRMT1 (protein arginine N-methyltransferase 1). In words: small molecules binding arginine methyltransferase PRMT1 – biochemical, small-molecule microarray, 635 nm fluorescence, primary screen (AID 1088).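 Also: binding of Prmt1 protein to compounds spotted on small-molecule microarray slides.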 To be noted: higher = more signal.
Test [12] is described as follows: growth effects on S. cerevisiae YJM789 – YJM789 clinical isolate, OD600, 24 h, basal, primary screen (AID 1089).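 Also: growth of clinical yeast isolate S. cerevisiae YJM 789 seeded 1000 cells per well; test concentration not given here.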 To be noted: higher = more signal, called active from +8 up or from −8 down.
Test [13] in a line: S. pombe growth modifiers, basal conditions – strain 972, OD600, 24 h, no modulator, primary screen (AID 1090).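 Also: basal condition with compound alone and no growth modifier present; test concentration not given here.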 To be noted: S. pombe 972 growth, higher = more signal, called active from +8 up or from −8 down.
Test [14] is described as follows: budding yeast growth modifiers under rapamycin – strain BY4716, OD600, 96 h, primary screen (AID 1091). Also: test concentration not given here. To be noted: S. cerevisiae BY4716 + rapamycin, higher = more signal, called active from +8 up or from −8 down.
In test [15] the target is Torsin-1A-interacting protein 2 (Homo sapiens) (UniProt Q8NFQ8). The test can be described thus: small molecules binding lysate-expressed LULL1 – cell lysate, human LULL1 lysate, 635/667 nm fluorescence, primary screen (AID 1092).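 Also: probe is lysate of COS7 cells overexpressing human LULL1; score merges per-feature 667 nm fluorescence with signal-to-noise.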 To be noted: small-molecule microarray, hLULL1 lysate binding, 635 nm fluorescence; higher = more signal.
Chain of Torsin-1A-interacting protein 2 (Homo sapiens) (Q8NFQ8 whole entry, looked up): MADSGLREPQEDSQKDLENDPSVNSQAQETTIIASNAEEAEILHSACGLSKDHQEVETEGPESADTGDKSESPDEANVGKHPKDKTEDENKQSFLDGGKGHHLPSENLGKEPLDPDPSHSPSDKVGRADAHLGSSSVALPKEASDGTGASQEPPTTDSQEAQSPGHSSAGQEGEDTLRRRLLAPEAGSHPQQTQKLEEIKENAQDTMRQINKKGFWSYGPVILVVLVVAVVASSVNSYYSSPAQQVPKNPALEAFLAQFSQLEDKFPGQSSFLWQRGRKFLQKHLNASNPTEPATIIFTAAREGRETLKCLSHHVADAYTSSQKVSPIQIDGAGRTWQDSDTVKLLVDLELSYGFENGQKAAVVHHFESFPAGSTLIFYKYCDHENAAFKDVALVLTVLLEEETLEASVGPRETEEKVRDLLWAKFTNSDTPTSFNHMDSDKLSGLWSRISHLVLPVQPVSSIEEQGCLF
The nature of test [16]: optical density change of DRC41 E. coli – strain DRC41, OD650, 24 h, E. coli filamentation project, primary screen (AID 1093).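 Also: MC1000 strain lacking acrAB efflux and sulA so SOS filamentation is blocked; test concentration not given here.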 To be noted: E. coli DRC41 growth, higher = more signal, called active from +8 up or from −8 down.
Test [17] in a line: probe aLefty2 binding to arrayed compounds – biochemical, biotinylated probe, 635/667 nm fluorescence, primary screen (AID 1094).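 Also: score merges spot fluorescence near 667 nm with spot signal-to-noise ratio.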 To be noted: small-molecule microarray, higher = more signal.
In test [18] the test system is Noggin (protein binding on small-molecule microarray). The test can be described thus: small molecules binding Noggin protein – biochemical, 635/667 nm fluorescence, primary screen (AID 1095).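 Also: score merges 667 nm feature fluorescence with signal to noise over triplicate slides.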 To be noted: 635 nm fluorescence, higher = more signal.
The target of test [19] is Neurogenic locus notch homolog protein 3 (Homo sapiens) (UniProt Q9UM47). The test can be described thus: small molecules binding NOTCH3 protein – biochemical, 635/667 nm fluorescence, primary screen (AID 1096). To be noted: small-molecule microarray, 635 nm fluorescence, higher = more signal.
Chain of Neurogenic locus notch homolog protein 3 (Homo sapiens) (Q9UM47 whole entry, looked up): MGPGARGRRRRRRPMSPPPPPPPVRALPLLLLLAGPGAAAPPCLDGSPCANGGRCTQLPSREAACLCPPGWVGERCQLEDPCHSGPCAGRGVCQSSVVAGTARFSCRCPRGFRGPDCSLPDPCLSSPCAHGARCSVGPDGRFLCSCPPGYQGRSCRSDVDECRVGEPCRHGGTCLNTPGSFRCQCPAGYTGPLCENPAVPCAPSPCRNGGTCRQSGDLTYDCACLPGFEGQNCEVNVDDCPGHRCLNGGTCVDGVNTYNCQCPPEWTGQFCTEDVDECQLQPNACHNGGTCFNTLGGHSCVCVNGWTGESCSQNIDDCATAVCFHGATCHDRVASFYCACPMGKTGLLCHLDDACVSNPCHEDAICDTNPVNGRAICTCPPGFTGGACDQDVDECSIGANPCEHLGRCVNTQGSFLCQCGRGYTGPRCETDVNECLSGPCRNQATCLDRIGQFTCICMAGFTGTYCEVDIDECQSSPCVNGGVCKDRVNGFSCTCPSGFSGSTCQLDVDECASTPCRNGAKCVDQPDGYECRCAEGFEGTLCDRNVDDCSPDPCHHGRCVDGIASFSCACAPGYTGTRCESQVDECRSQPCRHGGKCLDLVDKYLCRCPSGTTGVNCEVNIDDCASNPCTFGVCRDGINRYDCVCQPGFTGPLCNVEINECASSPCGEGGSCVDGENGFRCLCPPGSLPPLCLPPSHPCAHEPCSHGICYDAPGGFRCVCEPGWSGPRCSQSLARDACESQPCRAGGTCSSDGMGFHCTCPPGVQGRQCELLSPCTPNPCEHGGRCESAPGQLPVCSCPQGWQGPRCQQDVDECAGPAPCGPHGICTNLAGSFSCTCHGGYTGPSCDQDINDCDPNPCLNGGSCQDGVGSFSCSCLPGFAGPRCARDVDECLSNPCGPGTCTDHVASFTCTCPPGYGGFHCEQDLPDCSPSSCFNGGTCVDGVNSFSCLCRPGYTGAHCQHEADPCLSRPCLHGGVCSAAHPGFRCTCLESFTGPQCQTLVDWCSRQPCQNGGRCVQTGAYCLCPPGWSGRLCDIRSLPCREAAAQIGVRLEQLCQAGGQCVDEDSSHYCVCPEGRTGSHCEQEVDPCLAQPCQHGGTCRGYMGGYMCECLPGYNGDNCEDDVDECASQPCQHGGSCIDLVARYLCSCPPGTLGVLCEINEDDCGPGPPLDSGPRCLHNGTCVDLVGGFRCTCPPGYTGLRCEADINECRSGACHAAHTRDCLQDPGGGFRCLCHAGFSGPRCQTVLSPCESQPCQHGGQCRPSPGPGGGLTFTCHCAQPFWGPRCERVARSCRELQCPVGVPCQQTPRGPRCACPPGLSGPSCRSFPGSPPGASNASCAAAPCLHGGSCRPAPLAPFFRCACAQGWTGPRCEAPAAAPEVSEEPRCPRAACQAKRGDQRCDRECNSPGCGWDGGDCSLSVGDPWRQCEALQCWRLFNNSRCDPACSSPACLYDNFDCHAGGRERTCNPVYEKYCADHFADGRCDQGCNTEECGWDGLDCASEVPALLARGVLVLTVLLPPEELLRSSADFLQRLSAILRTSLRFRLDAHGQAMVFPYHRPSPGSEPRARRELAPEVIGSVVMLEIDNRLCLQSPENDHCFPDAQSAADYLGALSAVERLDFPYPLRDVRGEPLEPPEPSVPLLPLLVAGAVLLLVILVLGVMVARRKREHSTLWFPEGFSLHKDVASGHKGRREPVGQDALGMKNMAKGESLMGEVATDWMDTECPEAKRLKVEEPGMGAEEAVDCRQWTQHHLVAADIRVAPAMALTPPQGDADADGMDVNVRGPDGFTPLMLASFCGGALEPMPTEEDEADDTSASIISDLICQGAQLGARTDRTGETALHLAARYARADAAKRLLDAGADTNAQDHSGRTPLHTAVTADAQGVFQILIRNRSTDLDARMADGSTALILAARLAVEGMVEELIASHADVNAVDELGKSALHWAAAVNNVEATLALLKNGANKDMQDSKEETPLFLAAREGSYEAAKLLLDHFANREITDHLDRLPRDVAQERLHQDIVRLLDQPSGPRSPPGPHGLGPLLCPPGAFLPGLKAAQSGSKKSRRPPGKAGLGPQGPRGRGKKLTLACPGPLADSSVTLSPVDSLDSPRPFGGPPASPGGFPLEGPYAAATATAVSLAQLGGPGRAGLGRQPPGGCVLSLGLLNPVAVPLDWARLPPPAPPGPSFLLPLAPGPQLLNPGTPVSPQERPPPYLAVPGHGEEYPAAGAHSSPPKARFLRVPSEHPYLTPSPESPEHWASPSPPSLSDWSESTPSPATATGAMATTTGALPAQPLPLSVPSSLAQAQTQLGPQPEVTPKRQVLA
Test [20] is described as follows: probe aEGFR binding to arrayed compounds – biochemical, biotinylated probe, 635/667 nm fluorescence, primary screen (AID 1097).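 Also: probe is a biotinylated anti-EGFR antibody binding compounds printed on slides; score combines fluorescence near 667 nm and signal to noise of each spot.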 To be noted: small-molecule microarray, higher = more signal.

Consider `CN1C2C=C(c3ccc(CO)cc3)C(C3C(=O)N(C(N)=O)C(=O)C32)C1C1CC1` (stereo not given), for which the composite z-score in [1] was -0.153; in test [2], 0.103; in test [3], -0.146; in [4], -0.0401; in test [5], -0.161; in [6], 0.0413. Also, the composite z-score in test [7] is 0.663; in test [9] it was -0.0595; in test [10] it was -0.201; in test [11], 0.132; in test [15], -0.0967; in test [17], -0.178. Moreover, the composite z-score in [18] is -0.4; in [19], -0.607; in test [20] it was -0.201. Moreover, the z-score is 0.567 (inactive) in [8]; -1.07 (inactive) in test [12]; -0.257 (inactive) in test [13]; 1.2 (inactive) in test [14]; 0.214 (inactive) in [16].
Consider `CCOC(=O)C1=CC[C@@H](c2ccccc2)N(S(=O)(=O)c2ccc(C)cc2)[C@@H]1C#N`, for which the composite z-score was -0.182 in [1]; -0.0258 in test [2]; 0.0056 in [3]; 0.388 in [4]; 1.25 in [5]; 1.11 in test [6]. Also, the composite z-score in test [7] stood at 1.05; in [9], 0.158; in test [10] it was 0.0505; in test [11], 0.712; in test [15] it was 2.69; in [17], 0.0979. The composite z-score was -0.59 in test [18], 0.749 in test [19] and -0.013 in test [20]. The z-score was -0.823 (inactive) in test [8]; -0.671 (inactive) in test [12]; -2.08 (inactive) in test [13]; 0.529 (inactive) in test [14]; 0.405 (inactive) in test [16].
Take `COC(=O)c1ccc(OC)c(/C=C\CC(OC(=O)c2ccncc2)c2ccccc2)c1` (stereo not given): the composite z-score in [1] is -0.273; in test [2], 0.285; in test [3], -0.107; in test [4] it was 0.257; in test [5] it was 0.481; in [6] it was -0.106. In addition, the composite z-score in test [7] was -0.0115; in test [9], 0.0754; in test [10], 0.0514; in [11] it was 0.264; in [15] it was 0.179; in [17], -0.0851. For the same molecule, the composite z-score is 0.66 in test [18], 0.0482 in test [19] and -0.0286 in test [20]. Also, the z-score in test [8] was -1.97 (inactive); in [12], -2.64 (inactive); in [13], -2.43 (inactive); in test [14] it was -0.0389 (inactive); in test [16], 1.27 (inactive).
Consider `COCCOC(=O)N1C(=O)[C@@]2(c3ccccc31)[C@H](C(=O)Nc1nc3ccccc3s1)[C@H]1C(=O)O[C@H](c3ccccc3)[C@H](c3ccccc3)N1[C@@H]2c1ccccc1OCCO`, for which the composite z-score is 0.451 in test [1]; 0.0049 in test [2]; -0.0036 in test [3]; 0.798 in test [4]; 1.15 in [5]; 1.05 in [6]. For the same molecule, the composite z-score turned out to be 1.2 in [7]; 0.318 in test [9]; 0.157 in test [10]; 1.56 in test [11]; 2.73 in test [15]; 0.248 in [17]. The composite z-score in test [18] is 0.579; in test [19] it was 1.1; in test [20], -0.0035. Besides, the z-score in test [8] is 2.13 (inactive); in test [12] it was 2.4 (inactive); in test [13] it was 2.78 (inactive); in [14], 5.08 (inactive); in [16], 0.694 (inactive).
With `Cc1ccc(S[C@]2(C(=O)NCCN3CCOCC3)CC(=O)N(C(C)C)[C@@H]2c2ccc(CO)cc2I)cc1`, the composite z-score in [1] is 1.15; in [2], -0.158; in test [3], -0.0805; in test [4], -0.11; in test [5], -0.521; in [6], 1.69. For the same molecule, the composite z-score is 1.35 in test [7]; 0.153 in test [9]; -0.166 in test [10]; 1.5 in [11]; 2.46 in test [15]; 0.126 in test [17]. In addition, the composite z-score was -0.889 in [18], 0.0467 in [19] and -0.0234 in [20]. Further, the z-score in [8] was -0.977 (inactive); in test [12], -2.73 (inactive); in [13] it was -1.75 (inactive); in test [14], -0.616 (inactive); in test [16], 3.42 (inactive).
